According to PMC4336329 (PLoS ONE, 2015):
In all, about 310,000 compounds went through this assay and about 14,000 (4.5%) showed an effect of 50% or more. The effect is printed as a negative number. The sample holds strong results, similar compounds and a random draw of the others, so the mix is not that of the screen. Where a SMILES comes first, the peptide text is derived from it. The star is where a group is joined. Boc = CC(C)(C)OC(=O)*

Molecular target: human ether-à-go-go-related gene (hERG) potassium channel (human, UniProt Q12809)
Sequence (Q12809 whole entry, looked up): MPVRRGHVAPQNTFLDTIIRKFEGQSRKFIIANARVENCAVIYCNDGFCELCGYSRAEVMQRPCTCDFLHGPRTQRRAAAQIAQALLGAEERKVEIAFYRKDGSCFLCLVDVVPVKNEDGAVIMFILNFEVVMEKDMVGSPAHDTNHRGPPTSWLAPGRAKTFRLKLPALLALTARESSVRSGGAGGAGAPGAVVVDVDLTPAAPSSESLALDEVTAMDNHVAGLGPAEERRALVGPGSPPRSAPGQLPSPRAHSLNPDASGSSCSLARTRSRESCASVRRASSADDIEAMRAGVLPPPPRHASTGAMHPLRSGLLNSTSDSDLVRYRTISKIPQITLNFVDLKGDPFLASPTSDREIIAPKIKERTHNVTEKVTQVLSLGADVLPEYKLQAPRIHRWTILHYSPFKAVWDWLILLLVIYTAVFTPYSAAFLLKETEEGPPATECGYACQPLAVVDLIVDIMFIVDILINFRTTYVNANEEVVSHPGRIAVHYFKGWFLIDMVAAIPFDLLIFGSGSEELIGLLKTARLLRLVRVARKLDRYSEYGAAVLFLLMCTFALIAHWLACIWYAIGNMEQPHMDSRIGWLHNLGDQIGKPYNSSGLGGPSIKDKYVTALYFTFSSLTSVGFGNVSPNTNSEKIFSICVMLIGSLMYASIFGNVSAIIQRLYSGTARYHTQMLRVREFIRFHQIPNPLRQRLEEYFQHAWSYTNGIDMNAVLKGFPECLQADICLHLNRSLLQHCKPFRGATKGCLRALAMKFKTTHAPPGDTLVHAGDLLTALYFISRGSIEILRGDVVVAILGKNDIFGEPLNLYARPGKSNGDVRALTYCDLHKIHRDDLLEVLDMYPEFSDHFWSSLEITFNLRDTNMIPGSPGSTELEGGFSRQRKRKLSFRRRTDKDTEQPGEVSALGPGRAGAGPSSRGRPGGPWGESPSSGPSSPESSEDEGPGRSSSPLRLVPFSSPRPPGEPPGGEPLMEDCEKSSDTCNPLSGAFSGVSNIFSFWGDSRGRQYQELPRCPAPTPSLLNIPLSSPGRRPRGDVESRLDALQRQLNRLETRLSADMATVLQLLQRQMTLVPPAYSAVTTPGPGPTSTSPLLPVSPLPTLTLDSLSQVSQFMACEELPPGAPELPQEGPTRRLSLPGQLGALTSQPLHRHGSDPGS
Test: primary screen, population patch clamp on CHO cells stably expressing hERG; higher = less effect of the substance
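Further: peak tail current of the secondary pulse compared with the same well before compound.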

Structure (SMILES)	hERG current change (%, negative = inhibition) at 10uM
COCCCNC(=O)CC(NS(=O)(=O)c1ccc(F)cc1)c1ccc(OC)cc1 (stereo not shown)	-1.73%
COc1ccc(NC(=O)c2sc(SC)nc2N)cc1	-0.0249%
O=C(NCc1cccc(C(F)(F)F)c1)c1ccc(=O)[nH]c1	22.5%
O=C(Nc1ccc(N2CCN(C(=O)c3ccc(Cl)cc3)CC2)cc1)c1cc2ccccc2o1	-0.396%
CNCCCC1c2ccccc2C=Cc2ccccc21.Cl	13.2%
Cc1cc(Cc2ccc([N+](=O)[O-])cc2)c(C)cn1	-57.8%
CN1/C(=C\C(=O)COC(=O)C2COc3ccccc3O2)C(C)(C)c2ccccc21 (stereo not shown)	9.13%
Cn1cc(Br)c(C(=O)NNC(=O)Cc2ccc(Cl)cc2)n1	3.6%
COc1ccc(N2C(=O)NC(=O)/C(=C/c3cccc(OC(=O)c4cccs4)c3)C2=O)cc1Cl	-2.57%
CCCn1nc(Oc2nc(NCC)nc(NC(C)C)n2)ccc1=O	1.01%
CCc1ccc2[nH]c(=O)c(C(c3nnnn3CCOC)N3CCN(c4ccccc4)CC3)cc2c1 (stereo not shown)	-11.6%
CCN1CCN(c2ccc(S(=O)(=O)N3CCOCC3)cc2NC(=O)c2ccc(Cl)cc2Cl)CC1	-38.4%
Cc1ccc(Nc2nnc(SCc3ccccc3)s2)cc1	11.9%
COCCCn1c(=O)c2sccc2n2c(CCCC(=O)NCc3ccccc3OC)nnc12	-19.9%
CC1CCCCN1CCNC(=O)CCc1nnc2n(Cc3ccccc3)c(=O)c3ccccc3n12 (stereo not shown)	-51.6%
O=C1c2ccccc2N(Cc2ccc(Cl)cc2)C2=NCCN12	-13.5%
O=C(COc1ccccc1)N1CCN(C2CCCC2)CC1.O=C(O)C(=O)O	-13.2%
CC(NS(=O)(=O)OCC(Cl)(Cl)Cl)c1ccccc1 (stereo not shown)	9.74%
O=C(c1ccccc1)c1cc([N+](=O)[O-])ccc1N1CCCC1	-12%
CC(C)c1ccc(/C=C(\NC(=O)c2ccccc2)C(=O)NCCCN2CCOCC2)cc1	-71.4%
CC1CN(CCOc2ccc(Cl)cc2Cl)CC(C)O1.O=C(O)C(=O)O (stereo not shown)	-24.6%
O=S(=O)(NCc1cccnc1)c1ccc(Cl)s1	6.91%
COc1ccc(CCNC(=O)CSc2nnc3c(n2)[nH]c2ccc(F)cc23)cc1OC	12.8%
O=C(Nc1ccccc1SCC1CSc2nc3ccccc3c(=O)n21)c1ccccc1Cl (stereo not shown)	-70.5%
Cc1ccc(NC(=O)CSc2nc3ccccc3c(=O)n2CCCC(=O)NCCCN2CCOCC2)cc1C	-69.1%

Structure (SMILES)	hERG current change (%, negative = inhibition) at 10uM
O=C1N(CCCCN2C(=O)C3(OCCO3)c3ccccc32)c2ccccc2C12OCCO2	6.9%
CO/N=C(\C(=O)N[C@@H]1C(=O)N2C(C(=O)[O-])=C(COC(N)=O)CS[C@H]12)c1ccco1.[Na+]	18.9%
C=CCN(C(=O)C1=NN(C2CCS(=O)(=O)C2)C(=O)CC1)c1nc(-c2ccc([N+](=O)[O-])cc2)cs1 (stereo not shown)	-63.5%
O=C(c1cccc(F)c1)N1CCC2(CC1)NCCc1[nH]cnc12	6.92%
CCOC(=O)N1CCN(C(=O)CNC(=O)c2ccc(Br)o2)CC1	11.7%
CC(=O)NC(Cc1cc(C)ccc1C)C(=O)N1CCN(C(=O)c2ccc(Br)cc2)CC1 (stereo not shown)	-71.8%
CCOc1ncccc1C(=O)Nc1cccc(S(=O)(=O)NC2=NCCC2)c1	-6.34%
CCc1ccc2[nH]c(=O)c(CN(CCN(C)C)C(=S)NCc3ccco3)cc2c1	-52%
COCCOC(=O)C1=C(C)Nc2ncnn2C1c1ccco1 (stereo not shown)	2.64%
COC(=O)c1ccccc1NC(=O)NC1CCCCC1	5.86%
COc1cccc(NC(=O)c2oc3ccccc3c2NC(=O)c2ccc3c(c2)OCO3)c1	5.18%
O=C(O)C(=O)O.O=[N+]([O-])c1ccc(S(=O)(=O)N2CCN(Cc3ccco3)CC2)cc1	15.3%
CN(CC(=O)Nc1ccc(Cl)c(C(F)(F)F)c1)C(=O)C1CCC1	-14.8%
Oc1ccccc1C1=Nc2ncnn2C(c2ccc(F)cc2)C1 (stereo not shown)	-80.8%
O=C(CO/N=C/c1ccccc1OC(F)F)NCc1ccco1	-5.06%
CN(Cc1ccccc1)C(=O)C1CCN(S(C)(=O)=O)CC1	16.1%
COc1ccc(N(CC(=O)Nc2cccnc2)S(=O)(=O)c2ccc(C)cc2)cc1Cl	-16.9%
Cc1ccc(SC[C@H](Cc2ccccc2)N2CCN(CCc3ccccc3)CCC2=O)cc1	-17.9%
C/C(=N\NC(=O)C1CC1)c1ccccc1O	0.248%
CCN(CC)S(=O)(=O)c1ccc(OC)c(NC(=O)CSc2cc(C)ccc2C)c1	-13.3%
Cc1cccc(OCC(=O)Nc2ccc3c(C)cc(=O)oc3c2)c1	1.59%
C=CCc1ccc(OCCCCN2CCC(C)CC2)c(OC)c1	-69.6%
COc1ccc(N2C3=[N+](CC2(C)O)c2ccccc2CC3)cc1.[Br-] (stereo not shown)	-44.3%
CCOc1ccccc1/C=C/C(=O)NCC(=O)N1CCC(N(C)C2CCCCC2C)CC1 (stereo not shown)	-54.7%
CC(=O)NC(Nc1nc2c(s1)CCCC2)(C(F)(F)F)C(F)(F)F	23.8%

Structure (SMILES)	hERG current change (%, negative = inhibition) at 10uM
CN1CCN(CCC(=O)N/N=C/c2cc([N+](=O)[O-])ccc2O)CC1	1.18%
CCOC(=O)N1CCN(C(=O)C2CC(=O)N(c3ccccc3)C2)CC1 (stereo not shown)	5.31%
CCC(Oc1cc(Cl)ccc1Cl)C(=O)N1CCC2(CC1)OCCO2 (stereo not shown)	4.7%
CCOC(=O)Nc1sc(C)c(C)c1C(N)=O	9.44%
CN1CCN(CCNC(=O)Nc2ccc([N+](=O)[O-])cc2)CC1	-25.7%
O=C(OCC1OC(n2cc(Br)c(=O)[nH]c2=O)C(Br)C1O)c1ccccc1 (stereo not shown)	8.3%
O=C(Nc1ccc(F)c(F)c1)C1CCN(S(=O)(=O)c2cccs2)CC1	-53.7%
CCOc1ccc(NC(=O)Cn2nnc(C(=O)NCc3ccco3)c2N)cc1	15.1%
Cc1ccc(SCc2ccc(C(=O)NCc3cccnc3)cc2)cc1	3.85%
O=C1CC(=O)N(CCc2ccc(F)cc2)C(=O)N1	9.33%
CCCC(=O)n1nc(-c2ccco2)nc1SCc1ccccc1	0.232%
CCOc1ccc2nc(COC(=O)c3cccs3)c(C(=O)c3ccccc3)[n+]([O-])c2c1	6.46%
COc1ccc(OCCN2CCN(C(=O)c3ccc(OC(F)F)c(OC)c3)CC2)cc1	-72.6%
O=C(NNC(=O)c1ccc(-n2cncn2)c([N+](=O)[O-])c1)c1cccc(Cl)c1	-26.3%
Cc1cccc(C)c1NC(=O)C1(N(Cc2ccco2)C(=O)CC2NC(=O)NC2=O)CCCCC1 (stereo not shown)	7.25%
COc1cccc(CC(=O)Nc2ccc3nc(C)sc3c2)c1	8.73%
COCCn1c(=N)c(S(=O)(=O)c2ccc(F)cc2)cc2c(=O)n3ccccc3nc21	-25.5%
OC(COCc1ccco1)CN1CCN(C(c2ccccc2)c2ccccc2)CC1 (stereo not shown)	-73.4%
COC(=O)[C@@]1(Cc2ccc(F)cc2)[C@H]2c3cc(C(=O)N4CCCC4)n(CCc4ccccn4)c3C[C@H]2CN1C(=O)c1ccccc1	-64.1%
C=CCn1cnc2scc(-c3ccc(C)cc3)c2c1=O	-10.4%
Cc1cc(OCCCCCN2CCCC2)ccc1Cl.O=C(O)C(=O)O	-77.2%
CCOc1ccc(CNCCc2ccc(S(N)(=O)=O)cc2)cc1.Cl	-70.1%
CCOC(=O)Nc1ccc(C)cc1NC(=O)OCC	11.7%
O=C(COc1ccc(Cl)cc1)NCC(=O)N1CCC2(CC1)NCCc1[nH]cnc12	7.16%
O=C1NN(c2cccc(Br)c2)C(=O)/C1=C\c1ccc(O)cc1	12%

Structure (SMILES)	hERG current change (%, negative = inhibition) at 10uM
COCCNC(=O)COc1ccc(Br)cc1Cl	10.4%
COc1ccc(C(=O)NCCCn2ccnc2)cc1.Cl	-5.63%
O=C1NCN(c2ccccc2)C12CCN(c1nnnn1-c1ccccc1)CC2	-11.7%
Cc1cc(C)c(C#N)c(SCc2ccccc2)n1	11.2%
CCOC(=O)C1(Cc2ccccc2)CCN(Cc2cc(OC)c3c(c2)OCO3)CC1	-60.7%
CCOc1ccc(N2C(=O)Nc3ccc(Br)cc3C2(O)C(=O)NC(C)C)cc1 (stereo not shown)	8.92%
O=C(NCCc1ccccc1)C1CCCN(c2ncnc3c2nc2n3CCCCC2)C1 (stereo not shown)	-59.9%
COc1ccc(Cn2c(=O)n(Cc3ccco3)c(=N)c3c4c(sc32)COC(C)(C)C4)cc1	-15.9%
COc1ccc(CC(=O)N2CCc3ccccc3C2)cc1	3.67%
CCN(CC)c1ccc(/C=N/O)cc1	18.3%
O=S(=O)(c1ccc(OCC(O)CN2CCN(c3ccc(F)cc3)CC2)cc1)N1CCOCC1 (stereo not shown)	-18.2%
O=C(CSc1nnc(COc2ccccc2Cl)o1)NC(=O)NCc1ccco1	-8.18%
Fc1ccc(NC(=S)N2CCCC2)cc1	-1.37%
Cc1nn(-c2ccccc2)c(Cl)c1/C=N/Nc1ccc(Cl)c(C(=O)O)c1	21.3%
COc1ccc(C(=O)NC2CC3CCCC(C2)N3Cc2ccccc2)c(OC)c1 (stereo not shown)	-26.5%
CCOC(=O)C1CCN(C(=O)c2ccc(Cl)c(S(=O)(=O)N3CCOCC3)c2)CC1	-32.4%
OCCC1CN(Cc2nc3ccccc3s2)CCN1CCc1ccccc1 (stereo not shown)	-77.7%
CCCCN(C)C(=O)CSc1nc(NCc2ccc(OC)cc2)c2ccccc2n1	-71%
Cc1ccc(CSc2nc3sc(C)c(C)c3c(=O)n2Cc2ccco2)cc1	-6.19%
CCCC(C)C(=O)Nc1ccccc1C(=O)OCC (stereo not shown)	-4.39%
COC(=O)C(Cc1ccccc1)NC(=O)C(CC(C)C)NC(=O)OC(C)(C)C (stereo not drawn) (Boc-Leu-Phe-OMe; configuration not given here)	10.7%
O=[N+]([O-])c1ccc(NCCCNS(=O)(=O)c2ccccc2)cc1	-64.7%
COc1ccc(N2CCN(Cc3nc(N)nc(Nc4ccc(C)c(Cl)c4)n3)CC2)cc1	-63.1%
CN(C)c1ccc(NC(=O)CSc2nnc(-c3ccco3)c(-c3ccco3)n2)cc1	6.58%
CCOC(=O)CSc1nnc2n1C(C)(C)Cc1ccccc1-2	-4.66%
